Screening results deposited in PubChem BioAssay by several laboratories.
GRK2 aptamer HTS – compounds blocking aptamer binding on GRK2 – biochemical, human GRK2, bead flow cytometry, HTS, primary screen. Beta-adrenergic receptor kinase 1 (Homo sapiens), P25098. FAM-aptamer displacement from GRK2. inhibition of aptamer binding, % at 10 µM. 330,000 compounds, 0.59% hits. AID 488847, 2010;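 active means inhibition of aptamer binding above 40%, roughly 3 SD of noise, on plates passing a quality check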;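 further: median bead fluorescence of bound FAM aptamer so fluorescent compounds give negative values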
ALR H2O2 inh – inhibitors of human ALR sulfhydryl oxidase, primary screen, biochemical, H2O2 detection, HRP-luminol luminescence, single point; purified ALR, DTT oxidation; inhibition, % (test concentration not listed); 290,000 compounds, 3.8% hits; AID 485317, 2010;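 active means mean replicate inhibition above about 79%, with every replicate also reaching it, limit read from the data; inconclusive means only one of the two criteria met; inactive means mean below limit and not every replicate reaching it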
Efflux pump mplx – inhibitors of Candida efflux pumps in yeast, primary screen, S. cerevisiae, Nile Red, multiplex; S. cerevisiae Candida pump triplex; inhibition, % at 10 µM; 330,000 compounds, 0.44% hits;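 active means plate passing quality check with inhibition over a set limit, or well fluorescence over plate mean plus 4 SD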;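 further: Nile Red retained in pooled yeast measured as flow cytometry median fluorescence; higher means more Nile Red kept so more efflux inhibition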
Rce1 inhib – yeast Rce1p protease inhibitors, primary screen, biochemical, fluorescence, cell-free homogeneous; 290,000 compounds, 0.27% hits; yeast membranes, quenched prenylated peptide cleavage fluorescence; calls only; CAAX prenyl protease 2 (Saccharomyces cerevisiae (strain ATCC 204508 / S288c)), Q03530; AID 2563, 2010;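 active means fall in fluorescence gain of 50% or more versus controls, with final raw signal at or below 3038400; inconclusive means same 50% fall but final raw signal above 3038400; inactive means fall in fluorescence gain under 50%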
Rtt109 HAT inh – inhibitors of C. albicans Rtt109/Vps75 HAT, primary screen, biochemical, ThioGlo CoA-SH fluorescence, plate reader; Histone acetyltransferase RTT109 (Candida albicans (strain SC5314 / ATCC MYA-2876)), …; purified Rtt109/Vps75, 4 h; inhibition, % at 34.9 µM; 330,000 compounds, 0.16% hits;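 active means inhibition of at least 50% in every replicate; inconclusive means best replicate reaches 50% inhibition but some replicates fall short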
Target sequence (Q5AAJ8 whole entry, looked up): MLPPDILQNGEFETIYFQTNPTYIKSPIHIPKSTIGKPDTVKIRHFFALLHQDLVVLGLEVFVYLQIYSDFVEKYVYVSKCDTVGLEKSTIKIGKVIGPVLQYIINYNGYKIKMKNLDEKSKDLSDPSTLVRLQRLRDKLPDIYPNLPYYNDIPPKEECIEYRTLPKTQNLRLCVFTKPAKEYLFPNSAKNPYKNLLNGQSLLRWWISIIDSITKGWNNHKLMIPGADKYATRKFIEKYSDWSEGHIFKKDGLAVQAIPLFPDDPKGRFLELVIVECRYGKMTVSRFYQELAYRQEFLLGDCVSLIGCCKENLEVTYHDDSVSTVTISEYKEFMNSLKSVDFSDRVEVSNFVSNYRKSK
HDAC3 inhib – HDAC3 deacetylase inhibitors, primary screen, biochemical, fluorescence, cell-free homogeneous | Histone deacetylase 3 (Homo sapiens), O15379 | recombinant HDAC3, fluorogenic peptide/trypsin coupled | inhibition, % at 8.3 µM | 320,000 compounds, 0.15% hits | AID 2718, 2010; in the data active means inhibition above about 26%, passing the limit was not always enough; inconclusive means no clear call, values can overlap the other calls
Large screens that a line does not name were inactive. Sampled rows, rich in hits. Any-hit rate of the full collection: about 4.5%.

CCn1c(SCc2ccc(C#N)cc2)nnc1-c1cccc(Cl)c1	none
CC(C)CC(O)(CC(C)C)C(=O)NNc1ccccc1	ALR H2O2 inh 99
CN1CCc2c(sc(NC(=O)c3cc(Cl)sc3Cl)c2C(N)=O)C1	ALR H2O2 inh 97.3 (no result: Rtt109 HAT inh)
O=C(CCS(=O)(=O)c1ccc(Br)cc1)Nc1ccc(Cl)cc1F	none
CC(C)C1Cc2c(sc3c2c(=O)n(-c2ccccc2)c2n[nH]c(=S)n32)CO1 (stereo not drawn)	ALR H2O2 inh 94
O=C(CCC(=O)N1CCOc2ccccc21)NCc1cccnc1	none
COc1cc(C2C3=C(CCCC3=O)Nc3[nH]n(-c4ccccc4)c(=O)c32)ccc1O (stereo not drawn)	ALR H2O2 inh 100 (no result: Rce1 inhib)
COc1ccc(N2CCN(C(=O)CN(CCc3ccccc3)S(C)(=O)=O)CC2)cc1	ALR H2O2 inh 88
O=C(CN(c1ccccc1)S(=O)(=O)c1ccc(F)cc1)NCc1cccs1	none (no result: Rce1 inhib)
CCOCCCNC(=O)c1ccc(Cn2c(=S)[nH]c3c([nH]c4ccc(OC)cc43)c2=O)cc1	none
Cc1ccc(/C=N/n2c(-c3ccco3)n[nH]c2=S)cc1	none
CC(C)(C)OC(=O)NCCc1nnc(SCc2ccccc2)o1	none (no result: Rtt109 HAT inh)
CS(=O)(=O)Nc1ccccc1C(=O)NC1CC2CCC1C2 (stereo not drawn)	Rce1 inhib active
Cc1ccc(C(=O)NC(=O)CSc2nncn2C)cc1	none (no result: Rce1 inhib)
CN(C)c1ccc(N=Nc2ccccc2C(=O)OCC(=O)NC2CCCC2)cc1	ALR H2O2 inh 97
O=C(NNc1cccc(Cl)n1)c1cccnc1Cl	none (no result: Rtt109 HAT inh)
O=C(Cn1cnc(S(=O)(=O)N2CCCC2)c1)Nc1cccc(F)c1	none
COc1cc(Nc2c3ccccc3nc3ccccc23)cc(OC)c1OC	ALR H2O2 inh 93.8
O=c1ccc(-c2n[nH]c(=S)n2-c2ccc(F)c(Cl)c2)n[nH]1	ALR H2O2 inh 86
COc1cc(C=C2C(=O)c3ccccc3C2=O)cc(OC)c1OC	ALR H2O2 inh 97
COc1ccc(OC)c(NCc2nnc(-c3ccccc3)o2)c1	ALR H2O2 inh 99.0
O=C(Nc1ccc(Cl)cc1)C1CCCN(S(=O)(=O)c2cnc[nH]2)C1 (stereo not drawn)	ALR H2O2 inh 96
O=C(c1ccc(Cl)cc1)C(CN1CCCCC1)c1ccccc1 (stereo not drawn)	ALR H2O2 inh 97
NS(=O)(=O)c1ccc(CCNC(=O)c2ccc3ccccc3n2)cc1	Rce1 inhib active
CCCSCCCNC(=O)CN1C(=O)COc2ccc(S(=O)(=O)N3CCCC3)cc21	none (no result: HDAC3 inhib)
Cc1cc(S(=O)(=O)N2CCN(CC(=O)N(C)Cc3ccccc3)CC2)ccc1Br	none (no result: GRK2 aptamer HTS, ALR H2O2 inh, Efflux pump mplx, Rce1 inhib, HDAC3 inhib)
O=c1cc(CN2CCc3ccccc32)c2ccc(O)cc2o1	ALR H2O2 inh 99.4 (no result: Rce1 inhib)
Cn1sc(NC(=O)c2ccc(Cl)cc2)nc1=O	ALR H2O2 inh 97.2
CS(=O)(=O)Nc1ccccc1C(=O)NCc1ccccc1Cl	Rce1 inhib active
COc1ccc(NC(=O)CN(C)C(=O)c2cc3c(s2)CCCCC3)cc1	none (no result: Rce1 inhib)
Cc1c(C(=O)Nc2ccccc2)cnn1-c1ccccc1	none
COc1cc(/C=C2\C(=O)ON=C2c2ccccc2)cc(Br)c1O	none (no result: ALR H2O2 inh)
CC(C(=O)NCC1CCCO1)n1cc([N+](=O)[O-])cn1 (stereo not drawn)	none
c1cn2c(NC3CCCC3)c(-c3ccc(N4CCOCC4)cc3)nc2cn1	ALR H2O2 inh 99.1
S=c1[nH]nc(-c2cc3c(s2)-c2ccccc2CC3)o1	ALR H2O2 inh 96.9, Rce1 inhib inconclusive
COc1ccccc1C(=O)N/C(=C\c1ccc(Br)cc1)C(=O)N1CCCC1	none (no result: Rtt109 HAT inh)
Cc1cccc(N2Cc3ccc(Br)cc3C2)c1	none
